Results filed as inconclusive are left out. Active and inactive are the calls of the source. Calls come from the whole dose curve; as a rule, active = well fitted cell-killing curve with a large enough effect; inconclusive = small, poorly fitted or top-dose-only effect, or effect the other way; inactive = no such curve, though single readings can be large or run the other way.
Potency is the fitted concentration of half-maximal effect.

This test is described as follows: Quantitative High-Throughput drug screen in 47 multiple myeloma cell lines against the NCATS MIPE library collection: VP6_DJ cell viability assay (AID 1919867). Note: nearly all actives have a fitted effect of over 40% in size. As to conditions: ATP luminescence, 48 h; series mostly up to 45.8 µM. An excerpt:
PI: Beverly A. Mock Ph.D.
Laboratory of Cancer Biology and Genetics,
Center for Cancer Research, National Cancer Institute,
National Institute of Health, Bethesda, Maryland
Drug resistance and disease progression are common in multiple myeloma (MM) patients, underscoring the need for new therapeutic combinations. […] We hypothesized that effective combinations would reduce MYC expression and enhance p16 activity. […] These preclinical data identify potentially useful drug combinations for evaluation in drug-resistant MM and reveal potential mechanisms of combined drug sensitivity.
Described herein is the primary MIPE qHTS used to cherrypick compounds. Validated compounds were then further tested for potential synergistic activiy.
[1] Peat TJ, Gaikwad SM, Dubois W, Gyabaah-Kessie N, Zhang S, Gorjifard S, Phyo Z, Andres M, Hughitt VK, Simpson RM, Miller MA, Girvin AT, Taylor A, Williams D, D'Antonio N, Zhang Y, Rajagopalan A, Flietner E, Wilson K, Zhang X, Shinn P, Klumpp-Thomas C, McKnight C, Itkin Z, Chen L, Kazandijian D, Zhang J, Michalowski AM, Simmons JK, Keats J, Thomas CJ, Mock BA. Drug combinations identified by high-throughput screening promote cell cycle transition and upregulate Smad pathways in myeloma. Cancer Lett. 2023 Aug 1;568:216284. doi: 10.1016/j.canlet.2023.216284. Epub 2023 Jun 24. PMID: 37356470; PMCID: PMC10408729.
SEQUENCE No. (e.g., 1, 2, 3, etc.); […] (e.g., Cells, Incubation, Reagent, etc.); VALUE and DESCRIPTION.
1; Cells; 5 uL; white, solid bottom 1536-well Greiner assay plate.
2; Compounds; 23 nL; Kalypsis pin tool (Wako USA) equipped with a 1536-well pin head to transfer to the assay plates.
3; Incubation; 48 hours; 37C incubation.
4; Reagent;5uL; CellTiter Glo (Promega).
5; Detector; 425V; Luminescence; Viewlux PerkinElmer.
NOTES (numbers refer to Sequence numbers above)
1. The cell-based screening methods employed in this study were like those previously published. Briefly, the corresponding myeloma cell lines were screened in 1,536-well plates with 500 cells, 5-uL per well for inhibition of cell viability (assessed by measuring ATP levels with CellTiterGlo).
2. NCATS MIPE 4.0 library of approved and investigational drugs were added using the Kalypsis pin tool. Wells treated with DMSO only for 100% viability and media only for 0% viability were used as controls.
3. The assay plates were covered and incubated for 48 hours in a 37C, 5% CO2 incubator with controlled humidity.
4. After 48 hours, CellTilter-GloTM luminescent substrate mix (Promega) reagent was added to the assay plate and plates we incubated for 5 min at room temperature.
5. Signal was measured as median relative luminescence units on a ViewLux (PerkinElmer) multiplate reader.
[1] Heske CM, Davis MI, Baumgart JT, Wilson K, Gormally MV, Chen L, Zhang X, Ceribelli M, Duveau DY, Guha R, Ferrer M, Arnaldez FI, Ji J, Tran HL, Zhang Y, Mendoza A, Helman LJ, Thomas CJ. Matrix Screen Identifies Synergistic Combination of PARP Inhibitors and Nicotinamide Phosphoribosyltransferase (NAMPT) Inhibitors in Ewing Sarcoma. Clin Cancer Res. 2017 Dec 1;23(23):7301-7311. doi: 10.1158/1078-0432.CCR-17-1121. Epub 2017 Sep 12. PMID: 28899971; PMCID: PMC6636827.
Turning to `NC(=O)c1c(OCc2c(F)cc(Br)cc2F)nsc1NC(=O)NCCCCN1CCCC1`, the Potency is 10.5 µM (active).
As for `Cc1nc(N)ncc1-c1nc(N2CCOCC2)c2sc(C(C)(C)O)cc2n1`, the figure is 0.935 µM (active); as for `CCOc1ccccc1OCCNC(C)Cc1ccc(OC)c(S(N)(=O)=O)c1` (stereo not given), “inactive”; as for `CC(O)C1C(=O)N2C(C(=O)O)=C(SC3CNC(C(=O)N(C)C)C3)C(C)C12` (stereo not given), 2.64 µM (active).
As for `Fc1cc(-c2cccc3ncc(-c4cnn(C5CCNCC5)c4)nc23)cc(F)c1CN1CCOCC1`, the figure is 9.35 µM (active).
Next, `Cc1cc(Nc2cc(N3CCN(C)CC3)nc(Sc3ccc(NC(=O)C4CC4)cc3)n2)n[nH]1`: 18.7 µM (active); `Cc1cc(Nc2cc(NC(=O)c3c(Cl)cccc3Cl)ccn2)nc(N)n1`: 1.66 µM (active).
As to `O=C(O)CO.[NH2-].[NH2-].[Pt+2]`, the Potency result is “inactive”.
As for `Nc1ncnc2c1c(-c1cccc(OCc3ccccc3)c1)cn2C1CC(CN2CCCC2)C1` (stereo not given), the figure is 0.743 µM (active); as for `CC(NCc1ccc2c(c1)nc(NC(=O)c1ccc(-c3cn[nH]c3)s1)n2CC(C)(C)O)C(C)(C)C` (stereo not given), 0.187 µM (active).
As for `Nc1nc(-c2nn(Cc3ccccc3F)c3ncccc23)nc(N)c1N1CCOCC1`, the figure is 3.72 µM (active).
With `COc1cc(C(C)C)c2c(c1)S(=O)(=O)N(COc1cc(=O)n3cccc(OCCN4CCCCC4)c3n1)C2=O`, the Potency is 16.6 µM (active).
Next, `CCN(CC)CCCCNc1ncc2cc(-c3cc(OC)cc(OC)c3)c(NC(=O)NC(C)(C)C)nc2n1`: 10.5 µM (active); `Cc1cc(CN2CCN(c3c(Br)cnc4nc(-c5ccc(N6CCN(C)CC6)cc5)[nH]c34)CC2)no1`: 3.32 µM (active).
Consider `C[C@@H]1CN(CC(=O)Nc2ccc3c(c2)Cc2cccc(-c4cc(=O)cc(N5CCOCC5)o4)c2S3)C[C@H](C)O1`, for which the Potency was 16.6 µM (active).
As for `COC(=O)[C@]12CCC(C)(C)C[C@@H]1[C@@H]1C(=O)C=C3[C@@]4(C)C=C(C#N)C(=O)C(C)(C)[C@@H]4CC[C@@]3(C)[C@]1(C)CC2`, the figure is 0.264 µM (active).
Next, `CCOc1cc2ncc(C#N)c(Nc3ccc(F)c(Cl)c3)c2cc1NC(=O)C=CCN(C)C`: 4.69 µM (active); `Cc1nc(Nc2n[nH]c3c2CN(C(=O)N[C@H](CN(C)C)c2ccccc2)C3(C)C)c2sccc2n1`: 0.372 µM (active).
For the compound `CNC(=O)c1c(F)cccc1Nc1nc(Nc2cc3c(cc2OC)CCN3C(=O)CN(C)C)nc2[nH]ccc12`, the Potency is 0.105 µM (active).
As for `Nc1ccccc1NC(=O)c1ccc(CNc2nccc(-c3cccnc3)n2)cc1`, the figure is 0.469 µM (active).
Next, `Cc1ccc(S(=O)(=O)Nc2cc(Cl)ccc2C(=O)Nc2nc(-c3ccccc3)cs2)cc1`: 6.62 µM (active); `O=C(c1ccc(Nc2nccc(-c3cc4ccccc4s3)n2)cc1)N1CCC(N2CCCC2)CC1`: 3.32 µM (active).
Turning to `Cc1c(NC(=O)OC[C@@H]2COCCN2)cn2ncnc(Nc3ccc4c(cnn4Cc4cccc(F)c4)c3)c12`, the Potency is 1.87 µM (active).
Take `CC=CC1=C(C(=O)O)N2C(=O)[C@H](NC(=O)[C@H](N)c3ccc(O)cc3)[C@@H]2SC1`: the Potency was 2.96 µM (active).
As to `CN1c2cc(O)c(N=NC(N)=O)cc2CC1S(=O)(=O)O` (stereo not given), the Potency result was “inactive”.
For `O=C(Nc1cn[nH]c1-c1nc2ccc(CN3CCOCC3)cc2[nH]1)NC1CC1`, the Potency was 2.96 µM (active).
As for `Cc1cc(Nc2ncnc3ccc(-c4ccc(CNCCS(C)(=O)=O)o4)cc23)ccc1Oc1ccn2ncnc2c1`, the figure is 1.48 µM (active); as for `O=C(CCCCCCNC(=O)c1cnc(N(c2ccccc2)c2ccccc2)nc1)NO`, 2.35 µM (active).
As to `COCCn1c2c([n+](Cc3cnccn3)c1C)C(=O)c1ccccc1C2=O`, the Potency is 0.0148 µM (active).
As for `CN(C)c1nc(Cc2ccc(NC(=O)c3ccc4ccccc4c3)cc2)nc(Cl)c1CC(=O)O`, the entry is “inactive”.
`CC1(C)CC(=O)c2c(C(F)(F)F)nn(-c3ccc(C(N)=O)c(NC4CCC(OC(=O)CN)CC4)c3)c2C1` (stereo not given): the Potency was 0.166 µM (active).
For `CC1(C)CCC(c2ccc(Cl)cc2)=C(CN2CCN(c3ccc(C(=O)NS(=O)(=O)c4ccc(N[C@H](CCN5CCOCC5)CSc5ccccc5)c(S(=O)(=O)C(F)(F)F)c4)cc3)CC2)C1`, the Potency is 0.372 µM (active).
With `CN(c1ncccc1CNc1nc(Nc2ccc3c(c2)CC(=O)N3)ncc1C(F)(F)F)S(C)(=O)=O`, the Potency was 2.64 µM (active).
Regarding `COc1cccc2nc(-c3cccs3)nc(NN3C(=O)C=C(C)C3=O)c12`, the Potency is 0.0372 µM (active).
Next, `COc1ccc(C(=O)CC2(O)C(=O)Nc3c(Cl)ccc(Cl)c32)cc1` (stereo not given): 2.96 µM (active); `O=c1[nH]nc(Sc2ncc([N+](=O)[O-])s2)n1-c1ccc2c(c1)OCCO2`: 2.35 µM (active).
With `CC(C)c1ccc(Cn2ccc3c4c(N)nc(NC5CC5)nc4ccc32)cc1`, the Potency was 3.32 µM (active).
As for `CC(=O)OCC(=O)[C@@]1(O)[C@H](C)C[C@H]2[C@@H]3C=C(C)C4=Cc5c(cnn5-c5ccccc5)C[C@]4(C)[C@@H]3[C@@H](O)C[C@@]21C`, the figure is 9.35 µM (active).
In the case of `COc1ccc(F)c(F)c1C(=O)c1cnc(NC2CCN(S(C)(=O)=O)CC2)nc1N`, the Potency is 0.935 µM (active).
As for `Cc1nc2ccc(CN(C)c3ccc(C(=O)N[C@@H](CCC(=O)O)C(=O)O)s3)cc2c(=O)[nH]1`, the entry is “inactive”.

The values are drawn from PubChem BioAssay (NCATS).
